Screening results: PubChem BioAssay, several laboratories
Hits are enriched below; roughly 4.8% of the tested compounds scored in any of these assays.
SKKanGAS inh = blocks kanamycin growth of S. pyogenes SKKanGAS strain; BacTiter-Glo, 6 h; inhibition, % at 7.5 µM; hit rate 1.3% among 300,000;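 active means mean replicate score, as percent of positive control median, at least 50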;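 further: strain carries kanamycin resistance gene driven by streptokinase promoter and grows in 40 µg/ml kanamycin; loss of luminescence reflects streptokinase promoter inhibition or plain growth inhibition; 0% = median of DMSO wells and 100% = positive control at its reference dose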
PfHsp90 yeast 2 = inhibits growth of yeast expressing Plasmodium falciparum Hsp90; AID 504621; S. cerevisiae expressing PfHsp90, BacTiter-Glo ATP, 48 h; yeast lacking PDR1 and PDR3 efflux regulators; hit rate 0.32% among 310,000; inhibition, % at 9.4 µM;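 active means every replicate shows inhibition above about 80%, whatever the replicate mean, limit read from the data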;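 further: 0% = DMSO neutral controls and 100% = 20 µM radicicol positive controls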
tim10-1 inh = tim10-1 yeast growth inhibition. hit rate 2.2% among 330,000. S. cerevisiae tim10-1 ts strain growth, BacTiter-Glo, 24 h. inhibition, % at 20 µM. AID 463190;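 active means inhibition of at least 40%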;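 further: mutant grown at 25 °C; 0% = DMSO wells with yeast and 100% = wells holding no yeast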
tim23-1 inh = inhibits growth of tim23-1 mutant yeast. S. cerevisiae tim23-1 growth, BacTiter-Glo luminescence, 24 h. inhibition, % at 20 µM. AID 463212. hit rate 1.3% among 330,000;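 active means growth inhibition of the mutant yeast at or above 50%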;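 further: temperature-sensitive mutant grown at 25 °C; plate controls were DMSO-treated mutant yeast for no effect and medium wells lacking yeast for full effect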
TIM10 inh = growth inhibitors of TIM10 yeast strain; S. cerevisiae TIM10 strain growth, BacTiter-Glo luminescence, 24 h; hit rate 1.4% among 330,000; inhibition, % at 10 µM;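 active means inhibition of 40% or more at the single tested concentration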;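 further: wild-type TIM10 isogenic control strain grown at permissive 25 °C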
NALP1 inh = NALP1 inhibition. inhibition, % at 10 µM. S. cerevisiae NALP1/ASC/caspase-1 growth, X-gal OD620, 72 h. AID 2071. hit rate 0.61% among 280,000; in the data active means inhibition mostly above about 24%, no sharp cut-off; inactive means mostly below about 32%
An asterisk follows results filed as active; x = not tested or not shown.

SMILES | SKKanGAS inh | PfHsp90 yeast 2 | tim10-1 inh | tim23-1 inh | TIM10 inh | NALP1 inh
CCN(C(=O)c1ccco1)c1nc(CC(=O)Nc2ccc(Cl)cc2)cs1 | -0.2 | -15.0 | -0.5 | 23.8 | 20.2 | 22.9
CC(C)(C)NC(=O)C(=O)NNC(=O)c1ccccc1 | 0.5 | 18.7 | 8.2 | 4.9 | 4.5 | -0.8
O=C(O)c1ccc2c3c(ncnc13)-c1ccccc1C2=O | 59.0* | x | -3.8 | 19.9 | 21.5 | 9.6
c1ccc(-c2nnc(-c3c[nH]c4ccccc34)nc2-c2ccccc2)cc1 | 64.9* | -48.0 | 24.5 | 29.1 | 17.7 | 7.2
CN1C(=O)C(N=Nc2ccc([N+](=O)[O-])cc2)SC1=S (stereo not drawn) | x | 113.6* | x | x | x | x
O=C(Nc1cc(S(=O)(=O)N2CCOCC2)ccc1N1CCCCC1)c1ccccc1 | x | x | 16.5 | 30.9 | 13.0 | x
CCOC(=O)c1c(-c2ccc(C)o2)csc1NC(=S)NC(=O)c1cccs1 | 61.2* | 16.3 | 29.8 | 23.7 | 28.7 | 17.7
Nc1c(-c2ccccc2)c(CSc2nc3ccccc3[nH]2)nn1-c1cccc(Cl)c1 | 103.0* | -29.7 | 24.0 | 29.5 | 24.4 | 16.0
COc1ccc(Cn2nnnc2CN2CCc3ccccc3C2)cc1 | 8.4 | -16.3 | 16.9 | 26.6 | 4.7 | 26.9*
COCCNC(=S)N1CCc2cc(OC)c(OC)cc2C1c1cccs1 (stereo not drawn) | 3.7 | -9.3 | 17.7 | 16.0 | -2.0 | 24.0*
COc1ccc2cc(C(=O)C3CCCN(Cc4cccc(C)n4)C3)ccc2c1 (stereo not drawn) | 79.1* | 2.1 | 38.4 | 43.1 | -3.2 | 10.0
Cc1cccc(NC(=O)C2SC(=Nc3c(C)cccc3C)C(C(=O)N3CCOCC3)=C2N)c1 (stereo not drawn) | 94.3* | 26.3 | 13.6 | 0.8 | 9.2 | 26.6
COC(=O)c1cc(NC(=O)C2(S(=O)(=O)c3ccc(Cl)cc3)CC2)cc(C(=O)OC)c1 | -5.2 | 0.5 | 7.9 | 7.5 | 9.4 | 7.1
CCC(=O)N1CCN(c2ccc(NC(=S)NC(=O)c3ccc(OC)c([N+](=O)[O-])c3)cc2)CC1 | 34.8 | -4.0 | 9.4 | 17.9 | 24.8 | 4.8
COc1ccc(C(=O)OCC(=O)NCc2ccc3c(c2)OCO3)cc1[N+](=O)[O-] | -5.5 | -9.8 | 4.5 | -6.0 | 8.6 | 22.5
COc1ccc(CCNC(=O)CN(Cc2ccc(Cl)cc2)S(C)(=O)=O)cc1OC | 10.9 | 14.2 | 2.5 | 10.2 | -7.3 | 28.5*
Cc1cc(C)nc(-n2nc(C)cc2NC(=O)c2cccc(S(=O)(=O)N(C)C)c2)n1 | 8.5 | x | 5.0 | -1.6 | -6.7 | 3.5
COc1ccccc1OC(=O)CCN1c2ccccc2Sc2ccccc21 | 2.9 | -4.4 | 17.4 | 25.1 | 10.0 | 26.7
CCS(=O)(=O)Nc1ccc(-c2cc(-c3ccccc3)c3cc(C)ccc3n2)cc1 | 95.4* | 69.1 | x | x | x | 36.0
Cc1ccc(Cn2c(SCC(=O)NCc3ccco3)nc3ccsc3c2=O)cc1 | -0.2 | 5.0 | 31.1 | 16.7 | 11.7 | 34.4
Cc1cc2n(n1)SC(Nc1ccc(F)cc1)N2 (stereo not drawn) | -4.5 | 2.5 | 10.9 | 5.6 | 15.2 | -13.9
Cc1ccc(C)c(-c2cc(C(=O)Nc3sc(C)c(C)c3C(N)=O)c3ccccc3n2)c1 | 70.2* | -7.5 | 31.1 | 39.6 | 38.7 | 9.0
Cc1ccccc1OCC(=O)Nc1ccccc1N1CCCCC1 | 57.3* | -17.7 | 16.2 | 20.8 | -5.9 | 16.6
COc1ccc2cc(C(=O)/C=C/c3cc(OC)c(O)c(OC)c3)ccc2c1 | 68.6* | 9.5 | 35.0 | 29.5 | 8.7 | 17.5
O=C(Cc1ccccc1)N/N=C/c1ccc([N+](=O)[O-])s1 | 10.1 | -6.4 | -13.4 | -11.7 | 37.4 | -0.4
SMILES | SKKanGAS inh | PfHsp90 yeast 2 | tim10-1 inh | tim23-1 inh | TIM10 inh | NALP1 inh
O=C(NCc1cccc(Cl)c1)C1CCCO1 (stereo not drawn) | 0.8 | -2.3 | 7.5 | -5.2 | -4.5 | 31.9*
O=C(CSc1ncccn1)Nc1ccc(N2CCOCC2)cc1 | -0.4 | 0.3 | -10.7 | 2.8 | -1.6 | 11.5
O=C(NNC(=S)NC(=O)c1cccs1)c1ccc(NC(=O)c2ccccc2)cc1 | 92.1* | -8.5 | 1.2 | -0.8 | 16.1 | 10.9
CC(C)OC(=O)/C(C#N)=C/c1cn(C)c2ccccc12 | -14.4 | -3.5 | 20.3 | 17.7 | 26.9 | 8.4
COc1ccccc1-c1nn(-c2ccccc2)cc1C(=O)N1CCc2ccccc2C1 | x | -46.8 | -2.9 | 39.3 | -23.1 | x
O=S(=O)(c1cccs1)N1CCN(c2ccc(O)cc2)CC1 | 3.4 | 5.3 | 0.6 | 13.7 | 11.1 | 34.9*
Cc1cc(C)c(NC(=O)C2CCCN2C)c(C)c1 (stereo not drawn) | -1.8 | 58.9 | -1.9 | 5.5 | 2.7 | 3.3
O=C1C2C3C=CC(C4CC34)C2C(=O)N1/N=C/c1ccc(-c2ccc([N+](=O)[O-])cc2)o1 (stereo not drawn) | x | -16.8 | 16.9 | 5.7 | 5.6 | 24.2
O=C(NC(=S)Nc1cccnc1)c1cc2ccccc2o1 | -15.7 | -24.1 | 10.9 | 24.7 | 16.8 | 47.2*
Cn1c(=O)c2c(nc(SCC(=O)NC3CCCC3)n2C)n(C)c1=O | -3.5 | -10.6 | 9.4 | 4.2 | -8.1 | 19.6
Cc1ccc(-c2nn(-c3ccccc3)cc2C(N)=O)o1 | 2.0 | 34.0 | 0.2 | -13.0 | 17.0 | 4.7
CCS(=O)(=O)N1Cc2ccccc2CC1C(=O)Nc1ccc(F)cc1 (stereo not drawn) | -1.7 | 17.3 | -3.5 | 17.6 | -10.8 | x
CCOC(=O)c1nc2sc3c(c2c(=O)[nH]1)CCC(C)C3 (stereo not drawn) | 0.6 | -12.0 | 10.4 | 34.8 | -13.8 | x
O=C(Oc1cccc2ccccc12)c1cc(Cl)nc2ccccc12 | 28.8 | 4.6 | 17.8 | 23.7 | 16.2 | 18.4
O=C(CCc1c[nH]c2ccccc12)NN1C(=O)NC2(CCCCC2)C1=O | x | 4.9 | 15.3 | 9.5 | -0.4 | x
Cc1c(CCOC(=O)CC23CC4CC(CC(C4)C2)C3)sc[n+]1CC(=O)c1ccccc1 | 15.2 | 26.9 | 5.0 | 15.6 | 2.6 | 34.7*
C[C@H](CO)N1C[C@H](C)[C@@H](CN(C)C)Oc2c(NC(=O)c3ccncc3)cccc2C1=O | x | -20.3 | 4.3 | 10.1 | -3.1 | x
COC(=O)c1ccc(Oc2nc3ccccc3n3c(C)nnc23)cc1 | 52.9* | 17.2 | 3.4 | 21.7 | 4.2 | x
O=C(COC(=O)Cc1cn2ccsc2n1)Nc1nc2ccccc2s1 | 80.0* | -3.3 | 20.4 | 21.1 | 5.9 | -6.9
CCC(CC)NC(=O)c1cccc([N+](=O)[O-])c1C | -0.2 | -30.0 | 3.3 | 17.4 | 3.1 | 34.9
